Data reported in PubChem BioAssay AID1645886 (National Center for Advancing Translational Sciences (NCATS), 2021).
Several values for one entry are separate records, joined by “and”; a condition that tells them apart may be missing. Equal entries are not always repeated. Screen size: about 16,000 compounds; about 260 (1.6%) were called active. Another 14% or so got no clear call; they are omitted. Calls follow the shape of the dose curve; as a rule, active = well fitted inhibition curve with a large enough effect; inconclusive = small, poorly fitted or top-dose-only effect; inactive = no such curve, though single readings can be large or run the other way. The entries come from a sample that favours actives as a whole. A structure can be active in one record and inactive in another. *1 amine or outer side, *2 acyl side, *3 side chain or, on linkers, in order; H or OH if unused. Where a SMILES comes first, the peptide text is derived from it. Bridges are numbered along the chain shown (N, C = ends). [ ]: non-standard residue; d: D form. The star is where a group is joined. X12 = NC1=N[C@@H]([C@H](N[*:1])C(=O)[*:2])C[C@H](O)N1; ΔAla(Z-3-ureido) = NC(=O)N/C=C(\N)C(=O)O; β3hOrn = NCCC[C@H](N)CC(=O)*; Dap = NC[C@H](N)C(=O)O

biological target: Rap guanine nucleotide exchange factor 4 (Homo sapiens) (UniProt Q8WZA2); assay: Validation qHTS for antagonist of cAMP-regulated guanine nucleotide exchange factor 4 (EPAC2); conditions: EPAC2 Rap1B BODIPY-GDP exchange, fluorescence; series mostly up to 112 µM; also: nearly all actives have a fitted effect of over 40% in size
Sequence (Q8WZA2 whole entry, looked up): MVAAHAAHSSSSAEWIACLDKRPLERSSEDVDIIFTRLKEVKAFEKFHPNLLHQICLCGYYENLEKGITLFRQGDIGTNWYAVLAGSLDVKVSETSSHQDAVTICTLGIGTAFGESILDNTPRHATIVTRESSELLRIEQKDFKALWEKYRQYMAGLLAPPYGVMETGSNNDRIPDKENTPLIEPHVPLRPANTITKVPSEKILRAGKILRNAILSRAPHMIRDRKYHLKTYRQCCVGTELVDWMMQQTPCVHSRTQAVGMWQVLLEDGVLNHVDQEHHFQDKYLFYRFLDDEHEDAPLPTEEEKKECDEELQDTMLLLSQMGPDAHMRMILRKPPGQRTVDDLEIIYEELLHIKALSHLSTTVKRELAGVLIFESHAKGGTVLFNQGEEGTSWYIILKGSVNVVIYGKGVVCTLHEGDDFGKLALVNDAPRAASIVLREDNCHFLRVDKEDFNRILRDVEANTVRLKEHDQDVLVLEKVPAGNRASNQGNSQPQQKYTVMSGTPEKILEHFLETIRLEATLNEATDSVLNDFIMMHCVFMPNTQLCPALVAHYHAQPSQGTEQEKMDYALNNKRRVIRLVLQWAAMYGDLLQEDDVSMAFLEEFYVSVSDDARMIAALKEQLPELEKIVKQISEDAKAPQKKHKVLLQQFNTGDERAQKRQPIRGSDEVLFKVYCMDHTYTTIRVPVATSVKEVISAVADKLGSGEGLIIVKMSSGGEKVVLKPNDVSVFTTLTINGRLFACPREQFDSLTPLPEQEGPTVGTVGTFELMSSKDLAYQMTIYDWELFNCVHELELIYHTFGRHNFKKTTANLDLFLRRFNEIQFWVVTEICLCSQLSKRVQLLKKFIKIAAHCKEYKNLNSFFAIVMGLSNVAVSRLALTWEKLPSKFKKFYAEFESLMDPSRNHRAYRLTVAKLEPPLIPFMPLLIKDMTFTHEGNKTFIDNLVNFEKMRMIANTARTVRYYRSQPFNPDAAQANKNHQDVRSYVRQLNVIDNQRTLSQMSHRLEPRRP
From the text: Principle Investigator: Xiaodong Cheng Ph.D. The University of Texas Medical Branch, […], TX MLPCN Grant: NS066510 In multi-cellular eukaryotic organisms, the effects of cAMP are transduced by two ubiquitously-expressed intracellular cAMP receptors, the classic protein kinase A/cAMP-dependent protein kinase (PKA/cAPK) and the more recently discovered exchange protein directly activated by cAMP/cAMP-regulated guanine nucleotide exchange factor (EPAC/cAMP-GEF). Both PKA and EPAC are ubiquitously expressed in all tissues, and an increase in intracellular cAMP levels will lead to the activation of both PKA and EPAC. Therefore, careful dissections of the individual role and relative contribution of EPAC and PKA within the overall cAMP signaling in various model systems are critical for further elucidating the mechanism of cAMP signaling. To date no EPAC-specific antagonists and agonist, as well as isoform-specific agonists have been reported, and developing EPAC-specific pharmacological probes to determine the physiological functions that EPAC play in the overall cAMP-mediated signaling remains a major challenge within the research field. Furthermore, identified regulators of EPAC may lead to new mechanism-based therapeutic strategies specifically targeting the EPAC / cAMP-signaling components as EPAC has been implicated to play important roles in major human pathological conditions such as diabetes, heart disease, and cancer. This qHTS will be used to screen the Molecular Libraries Small Molecule Repository (MLSMR) as a concentration-titration series using the NCGC unique quantitative screening (qHTS) platform to find activators for EPAC1. In addition, this assay will also be used as a counterscreen for the EPAC2 qHTS. This fluorescent based assay is developed and validated for EPAC1 that measures exchange using EPAC effector Rap1 complex with BODIPY-GDP, a GDP analog with a tethered fluorophores. Activators are identified by monitoring the change in fluorescence signal as the exchanged free BODIPY-GDP has a reduced fluorescence compared to Rap1-bound BODIPY-GDP. Increase in signal (activation) is the desired outcome for the EPAC1 agonist while no activity in this assay is desired for the EPAC2 agonist counterscreen. Reference: [1] de Rooij, J., Zwartkruis, F. J., Verheijen, M. H., Cool, R. H., Nijman, S. M., Wittinghofer, A., and Bos, J.L. (1998) Nature 396, 474-477.
Briefly, three uL of reagents (100 nM EPAC2, 250 nM RAP1B-BODIPY-GDP, 50 uM GDP) were dispensed into a 1536-well Greiner black solid-bottom medium binding assay plate. Controls and test compounds (23 nL) were transferred to the plate via a Kalypsys pin tool equipped with a 1536-pin array. The plates were centrifuged at 1,000 rpm for 15 seconds followed by 5 minute incubation at room temperature. The assay plates were read at 5 minute intervals for 30 minutes in the ViewLux plate reader using 480nm excitation and 540nm emission filters. The results were normalized to the agonist positive control of 6.5 mM cAMP.
Potency is read from the fitted curve at half-maximal effect.

Potency, active:
CCCCCCc1ccc(O)cc1O 39.8 µM, CC[N+](C)(CC)CCC[n+]1c(-c2ccccc2)c2cc(N)ccc2c2ccc(N)cc21 50.1 µM, CCn1ccnc1C[C@@H]1COc2ccccc2O1 20 µM, CCOC(=O)N1CCC(N2CCOc3ccc(CN4CCC(O)(c5cccnc5)CC4)cc3C2)CC1 79.4 µM, CCC(C)[C@H]1COCCS(=O)(=O)N1Cc1ccc(C)cc1 (some centres undefined) 79.4 µM

Potency, inactive:
Cc1nc2cnc(Nc3ccccc3)nc2n(C[C@H]2CCCO2)c1=O, CC(=O)OCC(=O)[C@@]1(O)CCC2C3CCC4=CC(=O)CC[C@]4(C)C3C(=O)C[C@]21C (some centres undefined), CCCC1C(=O)N2C(N(C)C)=Nc3ccc(C)cc3N2C1=O (centres undefined), COc1ccc(NC(=O)N2CC3(CCN(C(=O)c4cccn4C)CC3)C2)cc1, CN(C)c1ccc(/C=C/c2c3ccccc3nc3ccccc23)cc1, COC(=O)N1CCC2(CCCN(c3ccncc3)C2)CC1, COC(=O)CC1C(C)(C)C(OC(C)=O)C2CC3=C4CC(=O)OC(c5ccoc5)[C@]4(C)CCC3[C@@]1(C)C2=O (some centres undefined), CC(N)(C(=O)O)c1ccc(-c2nn[nH]n2)cc1 (centres undefined), O=C(c1csnn1)N1CCC[C@@]2(CCN(Cc3nccs3)C2)C1, COc1ccc(-c2nc3cnc(N(C)C)nc3n(Cc3cccs3)c2=O)cc1, CN(C)CCc1c[nH]c2ccc(Cn3cncn3)cc12, CCc1noc(C)c1C(=O)NCCN1Cc2cc(OC)ccc2OC(CC)C1 (centres undefined), C[N+](C)(C)CCCCCNCC12CC3CC(CC(C3)C1)C2, COc1ccc(CCCOC(Cn2ccnc2)c2ccc(OC)cc2)cc1 (centres undefined), CN1CCN(c2ncc3nc(-c4ccc(Cl)cc4)c(=O)n(-c4ccccc4)c3n2)CC1, Cc1nc2cnc(N3CCN(C)CC3)nc2n(C[C@H]2CCCO2)c1=O, C=C(C)C1CC=C(CO)CC1 (centres undefined), N#Cc1cccc(-c2ccc3ncnc(NCc4cccs4)c3c2)c1, CCC1(C2CCN(C(=O)c3cccc(F)c3F)CC2)NC(=O)N(CCc2scnc2C)C1=O (centres undefined), CC(C)NC(=O)N1CC[C@@]2(CCCN(C(=O)c3ccco3)C2)C1, Cc1noc(C)c1-c1cc(NCc2cccnc2)ncn1, COc1ccc(Oc2ncc3nc(C)c(=O)n(-c4ccccc4)c3n2)cc1, COc1cc(-c2cccnc2)cc2c1OCCN(C(=O)Cc1csc(C)n1)C2, Cn1cccc1C(=O)N1CCC[C@@]2(CCN(Cc3nccs3)C2)C1, Cc1cccc(CNc2ccnc(-c3cccnc3)n2)c1, Cc1c(O)cc2c(c1C)O[C@](C)(CCC[C@H](C)CCC[C@H](C)CCCC(C)C)CC2, COc1ccc(CC(N)C(=O)NC2C(O)[C@H](n3cnc4c(N(C)C)ncnc43)O[C@@H]2CO)cc1 (some centres undefined), COCC1CCCN(Cc2ccc3c(c2)CN(C(=O)c2ccnn2C)CCO3)C1 (centres undefined), COCCN1CCN(C(=O)c2sc3ncnc(NCC4CCCO4)c3c2C)CC1 (centres undefined), O=C(c1cnccn1)N1CCC[C@@]2(CCN(Cc3ccncc3)C2)C1, COc1ccc(CN(C)CCn2cc(C(=O)N3CCSCC3)nn2)cc1C, O=C(OCc1ccccc1)c1ccc(O)cc1, CC(C)c1cc(C(=O)N2CCOc3ccc(CN4CCC(Oc5cccnc5)CC4)cc3C2)n[nH]1, CN(C)C(=O)c1ccc(-c2cncnc2NC2CCNCC2)cc1, O=c1c(-c2ccc(F)cc2)nc2cncnc2n1-c1ccccc1, O=C(O)CCCc1ccccc1, c1ccc(CNc2ncncc2-c2cccnc2)cc1, COc1cccc(Nc2ncc3ncc(=O)n(C4CC4)c3n2)c1, Cc1cnc(-n2ncc(C(=O)N3CCN(C(C)C)CC3)c2-c2ccco2)nc1-c1ccc(F)cc1, CC(C)=CCC/C(C)=C/CC/C(C)=C/CC/C(C)=C/CO, COc1ccc(C(=O)N2CCC[C@@]3(CCN(C(=O)NC(C)C)C3)C2)cc1, O=C1c2ccccc2C(=O)C1c1ccccc1, COCCn1c(=O)c(-c2cc(F)cc(F)c2)nc2cnc(N3CCNCC3)nc21, O=C1CCC[C@@H]2C[C@@]3(C[C@@H]4CCN1[C@H]24)Nc1ccccc1NC3=NCc1ccccc1, CC(C)(C)c1ccc(C(=O)C[N+]2(C)CCCc3ccccc32)cc1 (centres undefined), COc1ccccc1C1CN(Cc2ccccc2O)Cc2ccccc2O1 (centres undefined), COc1ccc(-n2c(CNC(=O)c3cc(C(F)(F)F)ccc3Cl)nnc2SC)cc1, COC(=O)C1CCCCN1Cc1ccc2c(c1)CN(Cc1cc(OC)c3c(c1)OCO3)CCO2 (centres undefined), CCOC(=O)N1CCN(Cc2ccc3c(c2)CN(C(=O)c2cccc(-n4cccn4)c2)CCO3)CC1, C/C=C/C=N/NC(=O)c1ccncc1, O=c1c(CCc2ccccc2)nc2cnc(N3CCNCC3)nc2n1Cc1cccs1, CS(=O)(=O)NC(=O)CCC/C=C\C[C@H]1C(=O)C[C@@H](O)[C@@H]1/C=C/[C@H](O)COc1ccccc1, O=C1CCN(Cc2ccc([N+](=O)[O-])cc2)CCN1[C@H](CO)Cc1ccccc1, COc1ccc(C(=O)N2CCC3(CCCN(C(c4ccccc4)c4ccccc4)C3)CC2)cc1, Cc1ccc(CN2CCCOCCS2(=O)=O)cc1, Cc1c(O)cc(O)c2c(=O)c(-c3ccc(O)cc3)coc12, Cc1cc(C)cc(CN2CCc3nnc(C(NS(C)(=O)=O)C(C)C)n3CC2)c1 (centres undefined), COc1cccc(Cn2c(=O)c(-c3ccccc3)nc3cnc(OC)nc32)c1, Cc1ncc2c(c1CNS(=O)(=O)N(C)C)CCN(C(=O)c1ccccc1F)C2, COc1ccc2c(c1)CCc1cnc(-n3ncc(C(=O)NCc4cccnc4)c3C3CC3)nc1-2, O=c1c(-c2ccc(F)cc2)nc2cnc(N3CCNCC3)nc2n1Cc1cccs1, CC(=O)N1CCC2(CCCN(Cc3ccc(C#N)cc3)C2)CC1, Cc1cnc(CNc2nc(-c3cccnc3)nc3ccccc23)cn1, C=C1O[C@@](CO)(n2cnc3c(N)ncnc32)[C@H](O)[C@@H]1O, COCCNc1cc(-c2c(C)noc2C)ncn1, COCCNc1ncnc2ccc(-c3ccccc3CN(C)C)cc12, COCCn1c(=O)c(-c2ccc(OC)cc2)nc2cnc(Oc3cccc(Cl)c3)nc21, C[C@@H]1O[C@@H](OC[C@H]2O[C@@H](Oc3c(-c4cccc(O)c4O)oc4cc(O)cc(O)c4c3=O)[C@H](O)[C@@H](O)[C@@H]2O)[C@H](O)[C@H](O)[C@H]1O, Cc1cccc(-c2cc(=O)c3cc(C)ccc3o2)c1, CC(C)=CC1C(C(=O)O)C1(C)C (centres undefined), O=C1c2c(O)cccc2[C@@H]([C@@H]2O[C@H](CO)[C@@H](O)[C@H](O)[C@H]2O)c2cc(CO)cc(O)c21, COc1ccccc1CNc1ccnc(-c2c(C)noc2C)n1, CCC(C)[C@@H](N)C(=O)O (some centres undefined), CC(=O)OCC(=O)C1CCC2C3CCC4=CC(=O)CC[C@@]4(C)C3CC[C@]12C (some centres undefined), O=C1C(c2ccccn2)=[N+]([O-])c2ccccc21, O=S(=O)(c1ccccc1)N1CCC2(CC1)CN(Cc1nccs1)C2, c1ccc2c(Nc3ccncc3)nc(-c3ccoc3)nc2c1, Cc1cc(-c2ccnc(-n3ncc(C(=O)NCCc4ccncc4)c3C)n2)c(C)s1, CO/N=C(\C(=O)N[C@@H]1C(=O)N2C(C(=O)O)=CCS[C@H]12)c1csc(N)n1, COc1ccccc1N1CCN(CCN2C(=O)c3ccccc3C(C)(C)C2=O)CC1, COc1ccc2[nH]cc(CCNc3ncnc4ccc(-c5ccccc5CN(C)C)cc34)c2c1, COc1ccc(F)c(CN2CCC3(CCC(CNC(=O)c4ccn(C)n4)O3)CC2)c1 (centres undefined), C=CC1(C)CC(=O)C2(O)C(C)(O1)C(OC(C)=O)C(O)C1C(C)(C)CCC(O)C12C (centres undefined), c1cncc(CNc2ccnc(-c3ccc4c(c3)OCO4)n2)c1, NCCC[C@H](N)CC(=O)N[C@H]1CNC(=O)[C@H]([C@H]2C[C@H](O)NC(N)=N2)NC(=O)/C(=C/NC(N)=O)NC(=O)[C@H](CO)NC(=O)[C@H](CO)NC1=O (β3hOrn-[Dap]SS[ΔAla(Z-3-ureido)][X12]; lactam 1-C), Cc1cccc(CNC(=O)c2cnn(-c3nccc(-c4ccccc4F)n3)c2C2CC2)n1, Cn1nccc1C(=O)NCC1CCC2(CCN(Cc3c(O)ccc4ccccc34)CC2)O1 (centres undefined), CC(O)[C@@H](N)C(=O)O (some centres undefined), COCCn1c(=O)c(CCc2ccccc2)nc2cncnc21, CS(=O)(=O)Nc1cccc(-c2cncnc2Nc2ccccc2)c1, COc1ccccc1N1CCN(C[C@@H]2CN3C(=O)N(C)c4ccccc4C3=N2)CC1, O=C(O)C[C@@H]1NC(=O)[C@H](Cc2ccccc2)NC1=O

Potency, inactive and 50.1 µM (active):
CC(C)c1ccc2c(c1)c(SC(C)(C)C)c(CC(C)(C)C(=O)O)n2Cc1ccc(Cl)cc1

activity, negative = inhibition, inactive:
CCCCC/C=C\C/C=C\CCCCCCCCCC(=O)O -26.6% [at 11.4 µM]
